Laboratory results published in the supplement of paper PMC4466140.

B1: unnamed (peptide)
chain: TKRKRPARLIFYDSK

What follows are binders tested against AgAbp1 (assay: SPOT peptide array binding signal intensity (averaged, normalized) (arbitrary units (background-subtracted, floor 0; scale differs between SH3 domains)); higher = stronger binding of the SH3 domain to the peptide).
Summary of the method: (§1)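 Spot intensities were captured after detection with anti-GST antibody, an HRP-linked anti-mouse secondary and luminol, and quantified with Genespotter. The probes were GST-fused SH3 domains from four yeast species, produced in E. coli BL21(DE3), purified on glutathione Sepharose and incubated at 10 μg/ml overnight at 4°C on cellulose-bound synthetic 15-mer peptides with cysteines replaced by serines. Binding signal is the normalized, background-subtracted spot intensity averaged over replicates, and its arbitrary units differ between domains.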
B1 was tested, and the “SPOT peptide array binding signal intensity” value was 113.

The binders below were run against AgBbc1 in the same assay as above.
Summary of the method: as §1
For B1, the “SPOT peptide array binding signal intensity” value was 40.2.

What follows are binders tested against AgBem1-D1 in the same assay as above.
Summary of the method: as §1
For B1, the “SPOT peptide array binding signal intensity” value was 82.

These binders were tested against AgBzz1-D1 in the same assay as above.
Summary of the method: as §1
B1 was tested, and the “SPOT peptide array binding signal intensity” value was 26.

Each binder was assayed against AgBzz1-D2 in the same assay as above.
Summary of the method: as §1
B1 was tested, and the “SPOT peptide array binding signal intensity” value was 20.

What follows are binders tested against AgCyk3 in the same assay as above.
Summary of the method: as §1
With B1 the “SPOT peptide array binding signal intensity” value was 13.5.

What follows are binders tested against AgFus1 in the same assay as above.
Summary of the method: as §1
B1 was tested, and the “SPOT peptide array binding signal intensity” value was 436.

Each binder was assayed against AgHof1 in the same assay as above.
Summary of the method: as §1
For B1, the “SPOT peptide array binding signal intensity” value was 20.5.

These binders were tested against AgHse1 in the same assay as above.
Summary of the method: as §1
In the case of B1, the “SPOT peptide array binding signal intensity” value is reported as 696.

The binders below were run against AgLsb1 in the same assay as above.
Summary of the method: as §1
With B1 the “SPOT peptide array binding signal intensity” value was 3.5.

These binders were tested against AgLsb4 in the same assay as above.
Summary of the method: as §1
B1 was tested, and the “SPOT peptide array binding signal intensity” value was 122.

The binders below were run against AgMyo5 in the same assay as above.
Summary of the method: as §1
For B1, the “SPOT peptide array binding signal intensity” value was at most 0.

Each binder was assayed against AgNbp2 in the same assay as above.
Summary of the method: as §1
For B1, the “SPOT peptide array binding signal intensity” value was 236.

Each binder was assayed against AgRvs167 in the same assay as above.
Summary of the method: as §1
B1 was tested, and the “SPOT peptide array binding signal intensity” value was 3.67.

What follows are binders tested against AgSho1 in the same assay as above.
Summary of the method: as §1
In the case of B1, the “SPOT peptide array binding signal intensity” value is reported as 94.5.

The binders below were run against AgSla1-D1-D2 in the same assay as above.
Summary of the method: as §1
B1 was tested, and the “SPOT peptide array binding signal intensity” value was 1050.

These binders were tested against AgSla1-D3 in the same assay as above.
Summary of the method: as §1
For B1, the “SPOT peptide array binding signal intensity” value was 1.25.

What follows are binders tested against CaAbp1-D1 in the same assay as above.
Summary of the method: as §1
For B1, the “SPOT peptide array binding signal intensity” value was 717.

What follows are binders tested against CaAbp1-D2 in the same assay as above.
Summary of the method: as §1
B1 was tested, and the “SPOT peptide array binding signal intensity” value was 662.

The binders below were run against CaBbc1 in the same assay as above.
Summary of the method: as §1
In the case of B1, the “SPOT peptide array binding signal intensity” value is reported as 66.5.

These binders were tested against CaBem1-D1 in the same assay as above.
Summary of the method: as §1
In the case of B1, the “SPOT peptide array binding signal intensity” value is reported as 16.

The binders below were run against CaBzz1-D1 in the same assay as above.
Summary of the method: as §1
For B1, the “SPOT peptide array binding signal intensity” value was 108.

The binders below were run against CaBzz1-D2 in the same assay as above.
Summary of the method: as §1
With B1 the “SPOT peptide array binding signal intensity” value was 40.2.

The binders below were run against CaCyk3 in the same assay as above.
Summary of the method: as §1
In the case of B1, the “SPOT peptide array binding signal intensity” value is reported as 119.

The binders below were run against CaFus1 in the same assay as above.
Summary of the method: as §1
With B1 the “SPOT peptide array binding signal intensity” value was 876.

These binders were tested against CaHof1 in the same assay as above.
Summary of the method: as §1
With B1 the “SPOT peptide array binding signal intensity” value was 1.5.

What follows are binders tested against CaHse1 in the same assay as above.
Summary of the method: as §1
B1 was tested, and the “SPOT peptide array binding signal intensity” value was 36.8.

Each binder was assayed against CaLsb1 in the same assay as above.
Summary of the method: as §1
With B1 the “SPOT peptide array binding signal intensity” value was 1.5.

The binders below were run against CaLsb4 in the same assay as above.
Summary of the method: as §1
In the case of B1, the “SPOT peptide array binding signal intensity” value is reported as 85.

Each binder was assayed against CaMyo5 in the same assay as above.
Summary of the method: as §1
With B1 the “SPOT peptide array binding signal intensity” value was 3.5.

These binders were tested against CaNbp2 in the same assay as above.
Summary of the method: as §1
B1 was tested, and the “SPOT peptide array binding signal intensity” value was 450.

The binders below were run against CaRvs167 in the same assay as above.
Summary of the method: as §1
B1 was tested, and the “SPOT peptide array binding signal intensity” value was 19.8.

These binders were tested against CaRvs167-3 in the same assay as above.
Summary of the method: as §1
B1 was tested, and the “SPOT peptide array binding signal intensity” value was 240.

What follows are binders tested against CaSho1 in the same assay as above.
Summary of the method: as §1
With B1 the “SPOT peptide array binding signal intensity” value was 605.

The binders below were run against CaSla1-D1-D2 in the same assay as above.
Summary of the method: as §1
For B1, the “SPOT peptide array binding signal intensity” value was 1.

What follows are binders tested against CaSla1-D3 in the same assay as above.
Summary of the method: as §1
With B1 the “SPOT peptide array binding signal intensity” value was 25.

Each binder was assayed against ScAbp1 in the same assay as above.
Summary of the method: as §1
For B1, the “SPOT peptide array binding signal intensity” value was 26.

These binders were tested against ScBbc1 in the same assay as above.
Summary of the method: as §1
In the case of B1, the “SPOT peptide array binding signal intensity” value is reported as 22.

These binders were tested against ScBem1-D1 in the same assay as above.
Summary of the method: as §1
With B1 the “SPOT peptide array binding signal intensity” value was 22.5.

These binders were tested against ScBzz1-D1 in the same assay as above.
Summary of the method: as §1
With B1 the “SPOT peptide array binding signal intensity” value was 12.

The binders below were run against ScBzz1-D2 in the same assay as above.
Summary of the method: as §1
For B1, the “SPOT peptide array binding signal intensity” value was 22.

These binders were tested against ScCyk3 in the same assay as above.
Summary of the method: as §1
In the case of B1, the “SPOT peptide array binding signal intensity” value is reported as 62.

What follows are binders tested against ScFus1 in the same assay as above.
Summary of the method: as §1
In the case of B1, the “SPOT peptide array binding signal intensity” value is reported as 354.

These binders were tested against ScHof1 in the same assay as above.
Summary of the method: as §1
For B1, the “SPOT peptide array binding signal intensity” value was 0.5.

What follows are binders tested against ScHse1 in the same assay as above.
Summary of the method: as §1
In the case of B1, the “SPOT peptide array binding signal intensity” value is reported as 1060.

The binders below were run against ScLsb1 in the same assay as above.
Summary of the method: as §1
In the case of B1, the “SPOT peptide array binding signal intensity” value is reported as 5.5.

These binders were tested against ScLsb2 in the same assay as above.
Summary of the method: as §1
In the case of B1, the “SPOT peptide array binding signal intensity” value is reported as 5.

Each binder was assayed against ScLsb3 in the same assay as above.
Summary of the method: as §1
With B1 the “SPOT peptide array binding signal intensity” value was 239.

The binders below were run against ScLsb4 in the same assay as above.
Summary of the method: as §1
For B1, the “SPOT peptide array binding signal intensity” value was 13.

These binders were tested against ScMyo3 in the same assay as above.
Summary of the method: as §1
With B1 the “SPOT peptide array binding signal intensity” value was 2.5.

These binders were tested against ScMyo5 in the same assay as above.
Summary of the method: as §1
With B1 the “SPOT peptide array binding signal intensity” value was 3.

These binders were tested against ScNbp2 in the same assay as above.
Summary of the method: as §1
In the case of B1, the “SPOT peptide array binding signal intensity” value is reported as 975.

These binders were tested against ScPex13 in the same assay as above.
Summary of the method: as §1
For B1, the “SPOT peptide array binding signal intensity” value was 3.5.

The binders below were run against ScRvs167 in the same assay as above.
Summary of the method: as §1
In the case of B1, the “SPOT peptide array binding signal intensity” value is reported as 23.8.

What follows are binders tested against ScSho1 in the same assay as above.
Summary of the method: as §1
For B1, the “SPOT peptide array binding signal intensity” value was 382.

These binders were tested against ScSla1-D1-D2 in the same assay as above.
Summary of the method: as §1
For B1, the “SPOT peptide array binding signal intensity” value was 198.

These binders were tested against ScSla1-D3 in the same assay as above.
Summary of the method: as §1
With B1 the “SPOT peptide array binding signal intensity” value was 13.2.

Each binder was assayed against SpAbp1-D1 in the same assay as above.
Summary of the method: as §1
B1 was tested, and the “SPOT peptide array binding signal intensity” value was 190.

The binders below were run against SpBbc1 in the same assay as above.
Summary of the method: as §1
For B1, the “SPOT peptide array binding signal intensity” value was 3.

These binders were tested against SpBzz1-D1 in the same assay as above.
Summary of the method: as §1
With B1 the “SPOT peptide array binding signal intensity” value was 77.5.

What follows are binders tested against SpBzz1-D2 in the same assay as above.
Summary of the method: as §1
In the case of B1, the “SPOT peptide array binding signal intensity” value is reported as 0.75.

Each binder was assayed against SpCyk3 in the same assay as above.
Summary of the method: as §1
In the case of B1, the “SPOT peptide array binding signal intensity” value is reported as 8.

The binders below were run against SpHof1 in the same assay as above.
Summary of the method: as §1
In the case of B1, the “SPOT peptide array binding signal intensity” value is reported as 172.

These binders were tested against SpHof1-2 in the same assay as above.
Summary of the method: as §1
With B1 the “SPOT peptide array binding signal intensity” value was 27.5.

The binders below were run against SpHof1-3 in the same assay as above.
Summary of the method: as §1
B1 was tested, and the “SPOT peptide array binding signal intensity” value was 380.

What follows are binders tested against SpHse1 in the same assay as above.
Summary of the method: as §1
For B1, the “SPOT peptide array binding signal intensity” value was 299.

These binders were tested against SpLsb1 in the same assay as above.
Summary of the method: as §1
In the case of B1, the “SPOT peptide array binding signal intensity” value is reported as 4.

The binders below were run against SpLsb4 in the same assay as above.
Summary of the method: as §1
With B1 the “SPOT peptide array binding signal intensity” value was 205.

What follows are binders tested against SpMyo1 in the same assay as above.
Summary of the method: as §1
In the case of B1, the “SPOT peptide array binding signal intensity” value is reported as 4.25.

Each binder was assayed against SpNbp2 in the same assay as above.
Summary of the method: as §1
B1 was tested, and the “SPOT peptide array binding signal intensity” value was 584.

Each binder was assayed against SpPex13 in the same assay as above.
Summary of the method: as §1
With B1 the “SPOT peptide array binding signal intensity” value was 11.

Each binder was assayed against SpRvs167 in the same assay as above.
Summary of the method: as §1
In the case of B1, the “SPOT peptide array binding signal intensity” value is reported as 4.33.

These binders were tested against SpSla1-D1-D2 in the same assay as above.
Summary of the method: as §1
B1 was tested, and the “SPOT peptide array binding signal intensity” value was 4.

The binders below were run against SpSla1-D3 in the same assay as above.
Summary of the method: as §1
With B1 the “SPOT peptide array binding signal intensity” value was 7.
